Compound activity from PubChem.
This excerpt belongs to a sample that is enriched for hits.
ERK EGF block = qHTS Assay for Inhibitors of the ERK Signaling Pathway using a Homogeneous Screening Assay; Stimulation with EGF; HEK293-V1b, EGF-stimulated phospho-ERK AlphaScreen; Potency, µM (series often up to 11.5 µM), for the others: at the top dose activity change, negative = inhibition, usual class: inhibitors; 0.41% of 130,000 active; AID 1454, 2008; active = well fitted inhibition curve with a large enough effect;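 also: plate controls were stimulated vehicle wells for no effect and unstimulated vehicle basal for full effect; nearly all actives have a fitted effect of over 55% in size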
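V1b-HEK293, 1% FBS o/n; cpd 30 min 37C; EGF 25 nM final, 5 min; lyse 10 min; AlphaScreen beads 5 h RT. Normalized DMSO basal vs EGF max; Hill AC50.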
* marks the source's active call; other numbers are inactive results; [ ] = remark or other dose. Potency is read from the fitted curve at half-maximal effect.

SMILES | ERK EGF block
Cc1ccc(C2=NOC(=O)/C2=C\C=C\c2ccccc2)cc1 | 31.6µM*
O=[N+]([O-])c1ccc(N/N=C2\CC3CC=CC23)cc1 (stereo not drawn) | -13.3%
COc1cc(/C=C2/C(=O)c3cccc([N+](=O)[O-])c3C2=O)c(Br)cc1O | 28.2µM*
Cc1ccc2nc(-c3ccccc3)c(-c3ccccc3)nc2c1 | -10.1%
CN(C)c1ccc(/C=N/NC(=O)c2ccccn2)cc1 | -9.0%[57.5 µM]
COC(=O)NC(CCc1ccccc1)C(C(=O)OC)C(=O)OC (stereo not drawn) | -10.5%
CC(=O)Nc1ccc(NC2=C(Cl)C(=O)c3ccccc3C2=O)cc1 | 22.0%
CN(C)c1ccc(NC2=C(Cl)C(=O)c3ccccc3C2=O)cc1 | 14.1µM*
Cc1ccccc1N=C/C=C1/C=C(c2ccccc2)OC(C)(C)O1 | 1.0%
Cc1ccc2c(Cl)cc(Cl)c(OCC(=O)N3CCCC3)c2n1 | 6.3%
CC(/C=C/c1ccccc1)=N/NC(=O)C(O)c1ccccc1 (stereo not drawn) | 5.6%
Cc1ccc(S(=O)(=O)N2C(=O)/C(=C3\SC(=S)NC3=O)c3ccccc32)cc1 | 0.8%[57.5 µM]
C[C@H](NC(=O)c1[nH]cnc1C(=O)Nc1ccc(CNC(=O)OC(C)(C)C)cc1)C(=O)OCc1ccccc1 | 31.6µM*
COC(=O)C1(C)C=C(Nc2ccc(OC)cc2)C(=O)N1c1ccc(OC)cc1 (stereo not drawn) | 0.0%
O=C1Nc2ccc(Br)cc2/C1=C/C1CC=CCC1 (stereo not drawn) | -3.2%
CCOC(=O)CSc1nc(=O)n2cccc(C)c2n1 | 1.3%
CCCOc1ccc(CN2CCOCC2)cc1OC | 4.0%[57.5 µM]
COc1ccc(N=C/C=C2\C=C(c3ccccc3)OC(C)(C)O2)cc1 | 1.9%
Cc1ccc(S(=O)(=O)Nc2cnc3ccccc3c2)cc1 | -3.4%
CS(=O)(=O)Nc1cccc(-c2nc(Nc3ccccc3)c3ccccc3n2)c1 | 25.8%
CC1=NN(c2ccc(C(=O)OC(C)C)cc2)C(=O)/C1=C\C=C\c1ccco1 | 16.4%
CC1=C(C(=O)OCc2ccccc2)C(c2ccc(C3CCCCC3)cc2)NC(=O)N1CCCCCC(=O)O (stereo not drawn) | -3.2%
CCn1c(SCC#N)nc2ccccc2c1=O | 7.5%[57.5 µM]
CC(=O)Nc1ccc(Oc2ccccc2)cc1 | 0.9%[57.5 µM]
Cc1cccc(CNc2ncnc3ccc(-c4cccnc4)cc23)c1 | 8.91µM*
SMILES | ERK EGF block
Cc1cccc(Nc2c([N+](=O)[O-])c(=O)n(C)c3ccccc23)c1 | 2.8%
CC(=O)/C(=N/Nc1ccccc1[N+](=O)[O-])N1CCCc2ccccc21 | 12.6µM*
CS(=O)(=O)N1CCC2(CCCN(Cc3ccccc3)C2)CC1 | 12.7%
Cc1ccc(C)n1-c1ccccc1N1CCCCC1 | -1.5%
CCOC(=O)/C(C#N)=C/C1=C(N2CCOCC2)C(C)(C)OCC1 | -4.4%[57.5 µM]
CCCCNC(=O)C(c1ccc(OCC(=O)OC)c(C(=O)OC)c1)N(Cc1ccccn1)C(=O)CCCCCN1C(=O)NC(c2ccc(-c3ccccc3)cc2)C(C(=O)OCc2ccccc2)=C1C (stereo not drawn) | 6.5%
O=C(c1csnn1)N1CCC2(CCCN(Cc3ccccc3)C2)CC1 | -13.9%
CCOc1ccc(Nc2ncnc3ccc([N+](=O)[O-])cc23)cc1 | -6.7%
CC1=NN(c2ccccc2)C(=O)/C1=C/C=C/c1ccccc1 | 15.8µM*
O=C(O)c1ccc(COc2ccccc2/C=C2\NC(=O)N(Cc3ccccc3F)C2=O)cc1 | 35.2%
C=CCC(O)(/C=C/c1ccccc1)c1ccccc1 (stereo not drawn) | -2.0%
CCOC(=O)N1CCC(=NNc2nc3ccccc3s2)CC1 | 4.5%[57.5 µM]
Cc1cc2c(Nc3ccccc3)ncnc2s1 | 14.1µM*
Cn1cc(C=O)c2ccccc21 | 18.6%
CC1=NN(c2cccc(C(=O)O)c2)C(=O)/C1=C\C=C\c1ccco1 | 2.3%
COc1ccc(/C(=C/Nc2cccc(Br)c2)C(C)=O)cc1OC | 1.9%
O=C(O)c1cccc(Nc2cc(Cl)c3nonc3c2[N+](=O)[O-])c1 | 0.1%
CC(C)(C)NC(=O)C(=O)NCCC1=CCCCC1 | 3.8%
COc1ccc(/C(O)=C2/C(=O)C(=O)N(c3ncccn3)C2c2ccc(OC)cc2)cc1 (stereo not drawn) | -3.2%
O=C1C(Cl)=C(Nc2ccc3cn[nH]c3c2)C(=O)c2ccccc21 | 15.8µM*
Cc1noc(C)c1-c1ccc2ncnc(NCc3ccccc3)c2c1 | 23.9%
Cc1cccc(Nc2ncnc3ccc(Br)cc23)c1 | 1.78µM*
O=C(CSc1n[nH]c(-c2ccccc2)n1)NCc1cccc(C(=O)O)c1 | -9.2%
COc1ccc(Nc2ncnc3c2cnn3-c2cccc(C)c2)cc1OC | -8.5%[57.5 µM]
Cc1sc2ncnc(N/N=C/c3ccccc3O)c2c1C | 4.3%
SMILES | ERK EGF block
O=C1Nc2ccc(Br)cc2/C1=C/C(=O)c1ccc2c(c1)OCO2 | 31.6µM*
COc1ccc(Nc2oc(-c3ccccc3)nc2C#N)cc1 | -4.2%
CC(C)C[C@H](N)CSSC[C@@H](N)CC(C)C | 16.0%
Cc1nc(Nc2ccc(C(=O)O)cc2)nc(Nc2ccc(C(=O)O)cc2)c1[N+](=O)[O-] | 6.3%
OB(O)c1cc2ccccc2o1 | -7.4%
CCn1c(Cl)c(C=O)s/c1=N\S(=O)(=O)c1ccccc1 | 17.8µM*
CC(=O)NC1C(OCCOc2ccc(Cl)cc2Cl)OC(COC(C)=O)C(OC(C)=O)C1OC(C)=O (stereo not drawn) | -8.2%[57.5 µM]
Fc1ccc(CSc2ncnc3c2oc2ccccc23)cc1 | 7.0%
COCCn1c(=O)c(-c2ccc(Cl)cc2)nc2cncnc21 | 0.6%
OC(COc1ccc(CNCCc2ccc(C(F)(F)F)cc2)cc1)CN1CCCCC1 (stereo not drawn) | -2.6%
Cc1ccc(S(=O)(=O)NCCc2cccs2)cc1 | 9.1%[57.5 µM]
C=C(C)C(O)/C=C/c1ccc(Br)cc1 (stereo not drawn) | -9.6%
COc1ccc(CCNCC(O)COc2cccc(Br)c2)cc1 (stereo not drawn) | -1.9%[57.5 µM]
COc1ccc(-c2cc(C(F)F)n3ncc(C(=O)Nc4c(C)n(C)n(-c5ccccc5)c4=O)c3n2)cc1 | 6.1%
